Laboratory results: the supplement of paper PMC11417369
In all, about 25,000 sequences were measured (“ln(normalized median fluorescence intensity)”: median about 9.7, highest 2% from about 11 on). The sample holds the highest values, similar sequences and a random draw of the others, so the mix is not that of the screen.

test system: PfAP2-HC AP2 domain (GST-tagged); assay: gcPBM binding intensity (ln(normalized median fluorescence intensity)); higher = stronger DNA binding
How it was run: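 After 1 h on an Agilent 4 × 180k array of primer-extended double-stranded 36-bp intergenic genomic probes and negative controls, bound GST-tagged P. falciparum DNA-binding domains were detected with Alexa488 anti-GST antibody and scanned at 488 nm. The domains had been expressed in E. coli, and binding took place in 1× PBS with 1% milk, 0.2 mg/ml BSA, 0.5% salmon testes DNA and 0.03% Triton X-100. Binding intensity is the highest Masliner-normalised natural-log median intensity across replicate spots of either probe orientation.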

Sequence | gcPBM binding intensity (ln)
TAAAAACCAAAGAAAAGTACAAATTTAAATGAGAAA [XGTACX_site7450] | 9.83
AAACAAAAAAAATAAGCACACATATATATATATATA [CACACA_site8173] | 9.7
CATACACCCATACATACACACATACATATATATATA [CACACA_site8591] | 9.98
TCATAAAGAACAAAGTGTACCTATATATTACATACA [XGTACX_site7595] | 9.59
TCTTTATTATTCGCCACACACATATATATATATATA [CACACA_site3077] | 10.1
ATAAGAAAAAGACACACACACAAAAAAAAAAAAAAA [CACACA_site2828] | 10.2
AAGCAAACATATTAATGTACACACACCCACACACAA [XGTACX_site5806] | 11.1
ATTATTTAAATTTAACGTACGGAATAAGACATAGAT [XGTACX_site8622] | 9.79
TTTTTTTTTTTTACATGTACTTATTTTAAATATAAA [XGTACX_site805] | 9.71
TATAATTTAACGACATGTACATATAAAAAAATATTT [XGTACX_site2395] | 9.75
AATTAAACTCACACCACACACAAAAAAAAAAAAAAA [CACACA_site693] | 10.3
AAAACACGCGGACACACACACACACCCACCCATATA [CACACA_site8688] | 11.6
TGGTATATACGACACACACACATATGTATAAATATA [CACACA_site6561] | 10.9
TAAACATTTTTGCACGCACACAAAAAAAAAATAAAA [CACACA_site167] | 10.3
TATATAACATAATATACACACATTATGTGCGTAATT [CACACA_site4073] | 9.75
AATAAACATAAATACACACACAAAAAAAAAAACATA [CACACA_site4396] | 10.3
TTTTTTAATATTTATACATGCATGCCGATTACTATA [TGCATGCA_site26] | 9.87
TATACATATATATACACACACACATATATATATATA [CACACA_site1299] | 10.1
CAATCAAAGAAACACACACACACCTAAACATAAAAG [CACACA_site2756] | 11.7
AAATGGGTTTATTTAACACACAAAAGAAAAAATATA [CACACA_site1938] | 9.77
AAAAAAAATATAAGTGGTACTCACATAAAGACATAT [XGTACX_site3709] | 9.93
CATATACACGAACACACACACACACGCACAAAAAAA [CACACA_site6376] | 10.6
TAAATTAAAAAACACACACACAAAAAAAAAAAAAAA [CACACA_site2263] | 11.2
GTTATAGAAGCATTCACACACACACGGACATACACA [CACACA_site6801] | 10.7
AAAAATATAAATGACACACACTTAAAAACAAAGAAA [CACACA_site4540] | 10.2

Sequence | gcPBM binding intensity (ln)
TTATACTAAATGAACACACACACATCTATATTTATA [CACACA_site6199] | 10.3
TATATATTAAAAATAGTGCAAAATAATATATATATA [GTGCAC_site9716] | 9.82
AGAGAATAAATATAAAGTACATATATAAATATATAT [XGTACX_site5055] | 9.7
AATGTTTAATATAACGCATGCCTTAATATAGAATGC [TGCATGCA_site463] | 9.59
TAAAACATAAGAGACACACACACATATATATATATA [CACACA_site3643] | 10.9
AAAAAAAAAAAAAAAAGTACAAATTTAAAAATGTGT [XGTACX_site112] | 9.44
AATAAAAAGAAACACACACACACACCCATATATATA [CACACA_site3589] | 11.5
GCCAAAAGGATATGCACACACACACCCATATATATA [CACACA_site2198] | 10.6
TATATATATATATATACACACATACAGATATATATT [CACACA_site4629] | 9.88
AAAGAAGGTAAACACACACACACACCGACAAAAAAA [CACACA_site9255] | 11.5
ATCAACATTATGTTTAGTACTTAGTGAATTGTTAAT [XGTACX_site4913] | 9.65
ATTCCACTGTTTTAGTGTACTGGTCGTTTTTTTTTT [XGTACX_site1738] | 9.89
TTTATAAAATTATTTGCATGTAACAATTATAAATTG [TGCATGCA_site1026] | 9.42
ACTTACCCATTTATTACACACATAAAGGAAAATTTT [CACACA_site4873] | 9.88
TTTTTGTTACCTATTGTGCACTTCATATAAATTAAA | 9.74
GCATAAGAAATAAATAGTACACACATAGACACACAC [XGTACX_site3095] | 11.3
TAATAAATAGGACACACACACATATTTATATATCAT [CACACA_site6771] | 11
TTATATATTTTTATGTGTACTTATATATATATATAT [XGTACX_site6211] | 9.77
TATAAATAAAAACACACACACACATATATATATATA [CACACA_site2268] | 10.7
TATAAATATAAATACACACACACACGCCAAAGCGTA [CACACA_site6181] | 11
TATACAGATAAATACACACACACATATATATATATA [CACACA_site4845] | 11.2
TATACACGCGGACACACACACACACGCAAAAAAAAA [CACACA_site6377] | 10.5
AAAAAAATAAGACACACACACAAAAAAATAAAAATA [CACACA_site6357] | 10.6
TGAACATACATCAAAAGTACAAACTCGCATGTTATA [XGTACX_site3320] | 9.67
AAAAAAAAAAAAAAAACACACATACACCCAGACACA [CACACA_site5807] | 11.3

Sequence | gcPBM binding intensity (ln)
ATACATATTCTTATTTGTACTTATTATAAAATGGTC [XGTACX_site6584] | 9.56
TATATATAAAAAACATGTACACAAATTTACATACAT [XGTACX_site4777] | 9.79
AAAAAATATAAAAAAACACACAAAAAAAAAAAAAAA [CACACA_site1382] | 9.71
TATACAGATATATATACACACATATATATAAATACA [CACACA_site4383] | 9.97
AAAAAAAAAAAAAACACACACACACCCATACAAAAT [CACACA_site1446] | 11.6
AAAAAACACGCGCACACACACACACGCGCCCACATA [CACACA_site7106] | 11.1
TATATATAGAAACACACACACACATATATATATATT [CACACA_site2539] | 11.3
CAAAATATATATACCACACACACATACCTCTATTTG [CACACA_site1853] | 10.4
TACACGTTCTACATTTGTACTTAATTTATACATAAG [XGTACX_site1579] | 9.79
TATCATTGTTCATGCTTGCACTTTTGTTACTGTTCC [GTGCAC_site9425] | 9.87
GAAAGAATAAAATTTACACACATATATAAATACATA [CACACA_site5273] | 9.87
CTAAGAAAAAATAAAGCACACAAATATTTTAAAAAC [CACACA_site9094] | 9.93
AAAAAACAAAAACACACGCACACAAAAAAAAAAAAA [CACACA_site802] | 10.2
AATTAAATTACTTATACACACATAAAATGCCTGTAT [CACACA_site6597] | 9.84
TATAAATATGTATATGCATGTGGAATATATAATTAA [TGCATGCA_site226] | 9.69
AAAACAAAAGAATTCACACATATATATATATATATA [CACACA_site4777] | 10.2
AGAATAAAAAGGAACACACACACACCCATATATATA [CACACA_site3590] | 10.7
AAATAAAACAGACACACACACACATACACAAAAAAA [CACACA_site7753] | 10.9
TATATATATTTATACACACACATATATTTATATATT [CACACA_site484] | 9.97
AAATTCCACCAACACACACACATATAAATAAATAAA [CACACA_site1233] | 11
ACTTGACACCAACACACACACATATATAAAAAAAAA [CACACA_site756] | 11
AAATAAATAAAAAACACACACAAATAAATAAATATA [CACACA_site2249] | 10.7
TGTACGTTTTTTAACACACACACAAAAAAAAAAAAA [CACACA_site6006] | 9.84
TATATAATTATAAGAACACACATATATATATATATA [CACACA_site2472] | 9.49
ATATACAAAGGATTAACACACATATTATTATAGATA [CACACA_site6966] | 9.87

Sequence | gcPBM binding intensity (ln)
CAAAAGAAGGTAAACACACACACACGCATACAAAAA [CACACA_site7724] | 10.4
TATTAATTATTATGACATACATATCAGTTATTAAAA [CACACA_negctrl_site600] | 9.35
AATAAACATAAATAAAAATTATAAAATATATATATG [CACACA_negctrl_site1709] | 9.75
ACACGCACATATATATAAATATATATATATATAAAT [CACACA_negctrl_site1781] | 10.1
AACAAAAAAACAAACACACACACACCCATATATATA [CACACA_site3652] | 10.6
TTATGTAAAAAAAAAAAAAAAAAAAAAAAAAAAAAA [CACACA_negctrl_site984] | 9.05
TATATATATATAGACACACACACACCCATATATATA [CACACA_site4117] | 10.9
TTGAGAAAAATTAATGGTACACATATTATAAGTATA [XGTACX_site6539] | 9.7
AATTTCAAATTGTATGTGCACATGTAGAAGTACTTT | 9.85
AATAGTACAAAAAAAAAAAAAAAAAAAAAAAAAAAA [CACACA_negctrl_site1376] | 8.9
AAAAAAAACGAACACACACACATACAAAATCTATAT [CACACA_site6795] | 11.1
TAACTTTTTTTTTTTTTTTTTTAACTTTTATGTAAT [GTGCAC_negctrl_site156] | 9.45
AAAAAGGAGAAACACACACACACACCCATATATATA [CACACA_site905] | 10.7
AAAATATATTAAGGCACACACATACATATATATATA [CACACA_site3723] | 10.7
TATAAAAAAAAAAAAAAAAAAAAAAATATATATATA [CACACA_negctrl_site817] | 9.34
AAGAAAAACTTTACGTGTACCAAACATCCTGCCAAC [XGTACX_site598] | 9.91
AATAAATATAGGTACACACACAAATATGTACATATC [CACACA_site6976] | 10.2
CGCGCACACGGACACACACACACACGGATATAAATA [CACACA_site7102] | 11.3
AAAGGATATGGACACACACACACATATATATATATA [CACACA_site8686] | 10.6
CACTTAAAAAGCTAACGTACAAATACACATATATAA [XGTACX_site1851] | 9.66
TCTCATAGGAAACACACACACACACCCACATATATA [CACACA_site1738] | 11
TTTTTATAATGATACATATATTATTTTATTCTTAAT [CACACA_negctrl_site124] | 9.54
TCATTTTACAGATGTGCATGTGAATCAATCTATTTA [TGCATGCA_site787] | 9.56
AGAAAAAAACAACATGCACACGCACCCACAAAAAAA [CACACA_site7908] | 10.4
